A selection: hits, their analogues and other compounds. The true share with any hit is near 8.8%.
HT1080NT lethal – kills 2HG-producing HT-1080-NT fibrosarcoma cells; 360,000 compounds, 1.6% hits; Potency, µM (highest dose often 46.1 µM), for the others: at the highest dose activity, negative = less viability, actives largely listed as cytotoxic; AID 686970; HT-1080-NT fibrosarcoma viability, CellTiter-Glo ATP luminescence, 48 h;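 also: NT is the 2HG producing partner of a matched IDH1 knockdown line; potency is read from the fitted curve at half-maximal effect; 0% = DMSO-treated cells and -100% = media-only wells without cells; nearly all actives have a fitted effect of over 55% in size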
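A 48-hour cytotoxicity screen used HT-1080-NT cells plated 2 hours before compound delivery. ATP-based CellTiter-Glo luminescence measured viability, normalized to DMSO and no-cell controls.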
KB-V1 MDR tox – kills drug-selected multidrug resistant KB-V1 cells; 400,000 compounds, 3.4% hits; Potency, µM (series often up to 46.1 µM), usual class: cytotoxic; KB-V1 MDR cells viability, CellTiter-Glo, 72 h; also: potency is read from the fitted curve at half-maximal effect; nearly all actives have a fitted effect of over 60% in size
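In this primary screen, KB-V1 cells overexpressing P-gp are incubated with library compounds (lowest to highest concentration) for 72 h at 37 degrees C before a luminescent ATP viability read.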
HT1080 IDH1KD tx – kills HT-1080 cells with IDH1 knockdown | Potency, µM (titrated, usually from 46.1 µM), for the others: at the top dose activity, negative = toxicity, hits mostly cytotoxic | AID 686971 | HT-1080 IDH1 knockdown viability, ATP luminescence, 48 h | 360,000 compounds, 2% hits;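 also: potency is read from the fitted curve at half-maximal effect; 0% = DMSO wells and -100% = cell-free medium wells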
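In this qHTS, HT-1080 cells depleted of IDH1 are exposed for 48 h at 37 °C to compound titrations. Toxicity is scored from CellTiter-Glo luminescence, with DMSO as full viability and medium alone as none.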
IL1B secr inh – blocks inflammasome-driven IL-1 beta release | THP-1 LPS/ATP IL-1B secretion, AlphaLISA, 16 h; active compounds read low | activity change, % at 57.5 µM | 360,000 compounds, 4.7% hits | AID 743279; in the data active = activity change below about -50%; inconclusive = mostly about -30% to -49%
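THP-1 cells pretreated 1 hr with compounds (up to 57.5 uM final), then stimulated with LPS (250 ng/mL final) plus ATP (1.25 mM final); secreted IL-1B measured by AlphaLISA after 16 hr, decreased signal indicating inhibition.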
KB-3-1 cytotox – kills parental KB-3-1 adenocarcinoma cells; KB-3-1 viability, CellTiter-Glo ATP luminescence, 72 h; Potency, µM (doses to about 46.1 µM), usual class: cytotoxic; 400,000 compounds, 1.4% hits; also: potency is read from the fitted curve at half-maximal effect; nearly all actives have a fitted effect of over 60% in size
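Cytotoxicity in the drug-sensitive parental line KB-3-1 was scored as loss of CellTiter-Glo luminescence following 72 h incubation with compound. Values come from curve fitting of normalized concentration-response data.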
The depositor's hits bear a star; i = inactive; ? = inconclusive; nt = not tested or not shown. Unless noted, calls follow the shape of the dose curve; as a rule, active = well fitted curve in the direction sought with a large enough effect; inconclusive = small, poorly fitted or top-dose-only effect, or another doubt; inactive = no such curve, though single readings can be large; an effect the other way counts as inactive or inconclusive. Unless noted, % is scaled to controls: 0 for no effect and ±100 for the full control effect.

SMILES	HT1080NT lethal	KB-V1 MDR tox	HT1080 IDH1KD tx	IL1B secr inh	KB-3-1 cytotox
O=C(Nc1nnc([C@@H]2C[C@H](O)[C@@H](CO)O2)s1)c1c(F)cccc1F	29%	i	0%	-56*	i
CCOc1ccc(S(=O)(=O)NC2CCCCC2C)cc1 (stereo not drawn)	0%	i	3%	0	i
O=C(Cn1cc(S(=O)(=O)Cc2cccc(Cl)c2)c2ccccc21)NCCc1ccccc1	nt	i	nt	nt	i
O=C(N/N=C/c1ccc2c(c1)OCO2)c1cccc(NC(=O)c2ccccc2Cl)c1	12µM*	i	8.2µM*	70	?
COc1ccc(COc2cc(-c3cccc(OC)c3)nc3ccc(NC(=O)c4ccc(OC)cc4)cc23)cc1	5.2µM*	i	4.6µM*	80	4.1µM*
COc1cc(C)c2c(c1OC)C(=O)CC2	14%	i	13%	0	i
Cc1ccccc1C(=O)N1CCN(c2ccc([N+](=O)[O-])c(NCc3cccnc3)c2)CC1	0%	4.1µM*	-2%	-8	i
COc1ccc(-c2cn[nH]c2-c2ccc(OCc3ccc(F)cc3)cc2O)cc1OC	-28%	?	18µM*	-88*	?
O=[N+]([O-])c1ccc(/C=N/N=C/c2ccc([N+](=O)[O-])o2)o1	4.6µM*	8.2µM*	2.9µM*	-101*	?
CSc1nc(Cl)c(Cc2ccc(OC(C)C)cc2)c(N(C)C)n1	0%	i	-3%	5	i
CN(C)CCCNc1nc2cc(-c3ccsc3)sc2c(=O)n1C	?	i	?	?	?
COc1cccc(NC(=O)CSc2nnc(Cc3cccs3)n2-c2ccc(C)cc2)c1	-9%	8.2µM*	?	-19	i
COc1cc(-c2cc(NC(C)=O)c3ncc(-c4ccc(F)cc4)n3c2)cc(OC)c1OC	-22%	16µM*	?	nt	i
CC(C)c1ccc(C(O)Cc2nc3ccccc3n2C)cc1 (stereo not drawn)	11%	?	8%	20	i
COC(=O)c1ccc(COc2ccccc2/C=C(\C#N)C(=O)Nc2c(C)cccc2C)cc1	18µM*	?	18µM*	-79*	?
CCN(CC)CCN(C)Cc1nc(C(c2ccccc2)c2ccccc2)no1	-1%	i	-4%	-64*	i
O=C1c2ccccc2-c2c1c1ccccc1c(=O)n2-c1ccccc1	-1%	i	4%	-11	i
Cc1cccc(-c2noc(-c3ccc(NCc4ccccc4)c([N+](=O)[O-])c3)n2)c1	nt	i	nt	nt	i
Cc1ccccc1Nc1cc(C(=O)NCc2ccco2)c2ccccc2n1	1%	8.2µM*	-1%	?	?
O=C1/C(=C/c2ccc(F)cc2)SC(=S)N1CC(=O)N1CCCCC1c1cccnc1 (stereo not drawn)	7%	i	?	18	i
CC(C)(C)NC(=O)CSC(=Nc1ccc(F)cc1)NC#N	4%	i	1%	-97*	i
CCNC(=O)c1c(C)[nH]c(C(=O)OCC)c1C	10%	?	-1%	72	i
Cc1nnc(NC(=O)c2nn(CC(C)C)c(=O)c3ccccc23)s1	0%	?	-15%	14	?
COc1cccc(Nc2cc(N3CCOCC3)c3nonc3c2[N+](=O)[O-])c1	12%	i	8%	-6	?
CCC(=O)Nc1ccc(F)c(Cl)c1	8%	i	3%	7	i
SMILES	HT1080NT lethal	KB-V1 MDR tox	HT1080 IDH1KD tx	IL1B secr inh	KB-3-1 cytotox
Cc1ccc(C)c(S(=O)(=O)N2CCCCC2CCNC(=O)C(=O)NCc2ccco2)c1 (stereo not drawn)	-17%	9.2µM*	?	-8	?
CC(=O)CSc1ncnc2sc3c(c12)CCCC3	-17%	i	-14%	23	i
CC(=O)c1nc(N2CCN(S(=O)(=O)c3ccc(C)cc3)CC2)c2ccccc2n1	-5%	nt	-1%	nt	nt
O=C(Nc1ccccc1Cl)C(Cl)C(=O)c1ccccc1 (stereo not drawn)	12%	i	18%	-68*	i
COc1ccc(NC(=O)CN(c2ccc(C)cc2)S(=O)(=O)c2c(C)nn(C)c2C)cc1OC	-25%	13µM*	-1%	0	?
O=C(CSc1nc2ccccc2s1)N/N=C/c1ccco1	-7%	i	-3%	13	i
COc1ccc(C(=O)Nc2ccc(N3CCCC3)cc2)cc1OC	-28%	i	?	-27	?
Cc1ccccc1C(=O)NC1CCN(Cc2nnnn2Cc2ccccc2)CC1	0%	?	-4%	5	i
CC(C)Oc1ccc(F)cc1-c1cc(C(=O)Nc2ccc(C(C)(C)C)cc2)[nH]n1	23µM*	i	18µM*	15	i
COc1ccc(OC)c(NS(=O)(=O)c2ccc(NC(=O)C3COc4ccccc4O3)cc2)c1 (stereo not drawn)	?	?	?	-68*	i
O=C(NCc1ccccc1Cl)C1=CC=CN2CCS(=O)(=O)N=C12	-2%	i	-3%	11	i
Cc1ccccc1NC(=O)N1CCCC(c2nc(-c3ccc(C(C)C)cc3)no2)C1 (stereo not drawn)	-29%	i	-21%	-77*	18µM*
CCCCN(CCCC)S(=O)(=O)c1ccc(N2CCCC2=O)c([N+](=O)[O-])c1	1%	?	-16%	15	i
Cc1cc(C)cc(NC(=O)CN2C(=O)NC(C)(c3ccccc3)C2=O)c1 (stereo not drawn)	9%	i	1%	6	i
O=C1c2cccc3cc([N+](=O)[O-])cc(c23)C(=O)N1/N=C/c1ccc(O)cc1O	?	i	-28%	-96*	i
CCOC(=O)N1CCN(C(=O)COc2cccc3c2CCN(Cc2cccc(C)c2)C3=O)CC1	1%	18µM*	-17%	-23	i
CN(C)C(CNC(=O)CNC(=O)c1ccc2ccccc2c1)c1ccccc1 (stereo not drawn)	-10%	?	3%	-13	i
O=C(O)CSc1ncnc2nc[nH]c12	0%	i	-11%	10	i
c1ccc(CSc2ccc(-c3cccnc3)nn2)nc1	12%	i	9%	-14	i
CC(=O)c1cc2c(cc1NC(=O)c1ccc(-n3nc(C)cc3C)cc1)OCO2	2%	i	22%	?	i
COCCN(C(=O)c1ccc(C)o1)c1c(N)n(CC(C)C)c(=O)[nH]c1=O	-6%	i	-7%	-9	i
COc1ccc(-c2[nH]ncc2CN2CCC(O)(c3ccc(Cl)cc3)CC2)cc1	?	?	?	-59*	i
CCOc1ccccc1NC(=O)c1cc(-c2ccccn2)nc2ccccc12	18%	?	0%	?	18µM*
CCc1ccc(NC(=O)N(C2CCCCC2)C(C)c2cccnc2)cc1 (stereo not drawn)	18%	21µM*	6%	-29	i

Screening results from PubChem BioAssay.
